Usually inhibition stands for the relative decrease from the control value, in per cent.

Structures are written as SMILES. In all, about 84,000 compounds went through this assay and about 110 (0.13%) were called active. No stated cut-off is given here; in the data, active means inhibition above about 30% (passing the limit was not always enough); inactive means the rest. Shown is part of a subset that was picked to be rich in actives.

This assay concerns MgrA (MarR family transcriptional regulator), Staphylococcus aureus Newman. The assay can be described thus: modulators of MgrA DNA binding – biochemical, S. aureus Newman, fluorescence polarization, primary screen (AID 602314).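 Further: 0% = protein plus DNA without compound and 100% = DNA alone without protein; higher means less MgrA bound to DNA so lower polarization.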 Conditions: active compounds read high, concentration not given here. A general note: In fluorescence polarisation assays a small probe gives low polarisation when free and higher when bound to something large.
`N#CCc1ccc(OCc2ccc(Cl)c(Cl)c2)cc1`: the inhibition is -1.9% (inactive). For `CCN(CC)S(=O)(=O)c1cc2c3c(c1)c(C)cc(=O)n3CCC2` the value was 0.85% (inactive); for `O=C(c1cc(-c2ccccc2)c(C(F)(F)F)s1)N1CCCC1`, -2.9% (inactive); for `CCOC(=O)c1sc(SC)c2c1CC(c1ccc(C)cc1)CC2=O` (stereo unspecified), -0.2% (inactive). For `Nc1ccccc1C(=O)Nc1ccc(Cl)cc1` the value was -1.3% (inactive). As for `O=C(Nc1ccccc1-c1nc2ccccc2[nH]1)c1ccccc1Br`, the inhibition is -2.6% (inactive). On to `CC/C(=N\OC(=O)c1cccs1)c1ccc(-c2ccccc2F)cc1`, for which the inhibition was 4.4% (inactive). Then `CCn1c(=O)c2ccccc2n(CC(=O)c2ccc(C)cc2)c1=O`, with -1.25% (inactive); and `O=C(O)c1ccc(Cl)cc1N=Cc1nc(-c2ccc(Br)cc2)oc1O`, with -0.9% (inactive); and `O=C(NC1CC1)C1C2C=CC3(O2)C1C(=O)N(C1CC1)C3C(=O)NC1CCCCC1` (stereo unspecified), with 0.25% (inactive). In the case of `O=c1[nH]c2ccccc2c(=O)n1NS(=O)(=O)c1ccc2ccccc2c1`, the inhibition was 1.35% (inactive). For `O=C(N/N=C/C1CC=CCC1)c1ccccc1` (stereo unspecified) the value was 2.3% (inactive).

In the case of `NCC1(N2CCCCC2)CCCCC1`, the inhibition is -1.35% (inactive). For `CCCCn1c(SCC(=O)N(C(C)C)C(C)C)nc2c1c(=O)n(C)c(=O)n2C` the value was 0.4% (inactive); for `COc1ccc(CCN(Cc2cc3cc4c(cc3[nH]c2=O)OCO4)C(=O)c2ccncc2)cc1OC`, 2.6% (inactive). Then `Cc1onc(-c2ccccc2)c1C(=O)N=C(N)c1ccc(Cl)cc1`, with -1.9% (inactive); and `CS(=O)(=O)c1nc2ccccc2[nH]1`, with -4.3% (inactive). Regarding `COc1ccc(Cl)c2c1NC(c1ccncc1)C1CC=CC21` (stereo unspecified), the inhibition is 0% (inactive). As for `CSc1ncnc2sc(-c3ccccc3)cc12`, the inhibition was 0.75% (inactive). For `COc1ccc(N=Cc2nc(-c3ccccc3Br)oc2O)c([N+](=O)[O-])c1` the value was 4.2% (inactive); for `COc1cccc(C(=O)Nc2ccccc2Cl)c1`, -5.8% (inactive); for `O=C1CCCN1c1ccc(OC(F)(F)F)cc1`, -1.5% (inactive). Then `CC1OC(O[C@H]2/C=C/C=C/C=C/C=C/C=C/C=C/C=C/[C@H](C)[C@@H](O)[C@@H](C)[C@H](C)OC(=O)CC(O)CC(O)CCC(O)C(O)CC(O)CC3(O)C[C@H](O)C(C(=O)O)C(C2)O3)C(O)[C@H](N)C1O` (stereo partly specified), with 2.9% (inactive); and `C=CCn1cnc2c(c1=O)c1nc3ccccc3nc1n2-c1cccc(Br)c1`, with 2.4% (inactive). For `CC(=O)Nc1ccc(-c2nc(-c3ccccc3)c3cc(C)ccc3n2)cc1`, the inhibition was 0.5% (inactive).

Regarding `Cc1ccc(Nc2cc([Se]c3ccccc3)c(N)c3c2C(=O)c2ccccc2C3=O)cc1`, the inhibition is -3.2% (inactive).

As for `COc1ccc2[nH]c(=O)c(CN(Cc3ccc(C)cc3)C(C)=O)cc2c1`, the inhibition was 3.85% (inactive). For `CC(C)(C)c1c[n+](-c2ccccc2)c2n1CCS2` the value was 0.1% (inactive); for `CCCn1nnnc1NC(=S)NC(=O)c1cc2ccccc2o1`, 3.35% (inactive).

Turning to `Cc1cc(C)cc(C(=O)OCC(=O)Nc2cccc(C(F)(F)F)c2)c1`, the inhibition was 3.35% (inactive). As for `CN(C)C(=O)Cn1c(=O)n(S(=O)(=O)c2ccccc2)c2ccccc21`, the inhibition was 7.3% (inactive).

For `O=[N+]([O-])c1ccc(Oc2cccc(Cl)c2)nc1`, the inhibition is -0.6% (inactive).

Consider `O=C(O)C1CCCCC1C(=O)Nc1ccc2[nH]c(=S)sc2c1` (stereo unspecified), for which the inhibition is 6.3% (inactive). For `O=C(O)c1ccccc1Cc1cccs1` the value was -3.8% (inactive); for `C=CCNC(=O)c1cc(Br)cs1`, 0.6% (inactive). Regarding `COC(=O)C1=Cc2cc(Cl)ccc2OC1`, the inhibition is 0.15% (inactive). For `COc1ccccc1N1C(=O)NC(=O)/C(=C/c2cn(C(C)=O)c3ccccc23)C1=O` the value was 10.3% (inactive); for `COc1ccc(CC(NC(C)=O)C(=O)O)c(Cl)c1OC` (stereo unspecified), -0.7% (inactive); for `N#CCCN(C1CCCCC1)S(=O)(=O)c1ccc(Br)cc1`, -0.95% (inactive). For `Cc1cccc(NC(=O)c2cn(-c3ccccc3)nc2-c2cccnc2)c1` the value was -3% (inactive).

Regarding `Cc1cccc(CN2C(=O)CSc3nc(C)cc(C)c32)c1`, the inhibition was -0.45% (inactive).

For `O=c1[nH]c(O)c(C=NCCCn2ccnc2)c(=O)[nH]1`, the inhibition was 5.6% (inactive). For the molecule `CCCN(CCC)S(=O)(=O)c1cccc2c(N)cccc12`, the inhibition was -2.2% (inactive). For `Cc1ccc2c(c1)NC(c1cc(Cl)cc(Cl)c1O)c1cccn1-2` (stereo unspecified) the value was 0.6% (inactive); for `COC(=O)COc1ccccc1C#N`, 0.4% (inactive); for `CSc1ncc(C(N)=O)c(N)n1`, -4% (inactive).

On to `CCNc1sc(C(=O)OC)c(N)c1C#N`, for which the inhibition was 0.25% (inactive).

As to `C=CCn1c(=O)c(C(=O)NCC2CCCN2CC)c(O)c2cc(OC)c(OC)cc21` (stereo unspecified), the inhibition was -0.05% (inactive).

With `COc1cc(C2C3=C(CC(C)(C)CC3=O)OC3=C2C(=O)CC(C)(C)C3)c(Br)cc1OCC(=O)O`, the inhibition is 3.4% (inactive).

`COc1ccccc1N1C(=O)C(=Cc2ccco2)C(=O)N(c2ccccc2OC)C1=O`: the inhibition was 2.2% (inactive). Then `CCOC(=O)c1ccc(NC(=O)CC2C(=O)N(c3ccc(F)cc3)C(=O)N2Cc2cccs2)cc1` (stereo unspecified), with -1.9% (inactive); and `Cc1ccc(NC2SC(=O)NC2=O)cc1` (stereo unspecified), with 1.7% (inactive); and `O=C(CC1CCCCC1)NCc1ccco1`, with 1.25% (inactive).

As for `COc1ccc2nc(SCC(=O)c3ccc(Cl)c(Cl)c3)[nH]c2c1`, the inhibition was -2.6% (inactive). In the case of `Cc1ccc(C(=O)OCC2OC(C#N)CC2OC(=O)c2ccc(C)cc2)cc1` (stereo unspecified), the inhibition is -3.65% (inactive). `Cn1c(-c2ccccc2)c[n+]2c1CCCCC2`: the inhibition was -2.6% (inactive). Then `C=CCC1NC(C)(C)Cc2ccccc21` (stereo unspecified), with -0.25% (inactive); and `COc1ccccc1Nc1n[nH]c(=S)n1C(=O)c1cccs1`, with 2.9% (inactive). For `COc1ccc(C(=O)COC2=C(C#N)C3(CCCC3)C(C#N)C(=S)N2)cc1OC` (stereo unspecified) the value was -1.5% (inactive); for `Cc1ccccc1CNCc1cccs1`, -3.4% (inactive); for `CCc1cccc(CC)c1N1C(=O)CC(Sc2ccccc2N)C1=O` (stereo unspecified), 1.1% (inactive).
